From PubChem BioAssay (EPA / NIEHS) come the findings set out here.

“And” between values parts separate entries of the source, which are not always exact repeats. Equal entries are not always repeated. The source made the active and inactive calls. Rule for the calls: active = hit-call score of the fitted dose curve at least 0.9, where 1 is the maximum; inactive = score below 0.9.

Read-out in the assay: Monokine induced gamma interferon (MIG), CXCL9 (gene 4283)
Briefly: BSK_SAg_MIG: BioMAP Diversity Plus: SAg Assay for Monokine induced gamma interferon (MIG) Biomarker Activity (AID 2283092). The following applies: primary human HUVEC with PBMC; actives raise or lower the signal. As for the experimental part: BSK_SAg is a cell-based, multiplexed-readout assay that uses umbilical vein endothelium and peripheral blood mononuclear cells, a human vascular primary cell co-culture, with measurements taken at 24 hours after chemical dosing in a 96-well plate.BSK_SAg_MIG is an assay component measured in the BSK_SAg assay. It measures MIG antibody related to regulation of gene expression using ELISA technology.Data from the assay component BSK_SAg_MIG was analyzed into 1 assay endpoint. This assay endpoint, BSK_SAg_MIG, was analyzed with bidirectional fitting relative to DMSO as the negative control and baseline of activity. Using a type of binding reporter, gain or loss-of-signal activity can be used to understand changes in the signaling as they relate to the gene CXCL9. Furthermore, this assay endpoint can be referred to as a primary readout, because this assay has produced multiple assay endpoints where this one serves a signaling function. To generalize the intended target to other relatable targets, this assay endpoint is annotated to the cytokine intended target family, where the subfamily is chemotactic factor.
The levels of cell surface (or secreted, indicated by the prefix "s") biomarker endpoints were measured by ELISA. Overt cytotoxicity to cells in confluent adherent cultures (all systems other than the BT system) was assessed by measuring total protein levels using sulforhodamine B (SRB) staining in parallel cultures at the time of biomarker measurements, indicated as SRB endpoints. For proliferation assays for adherent cell types, individual cell types are cultured at sub-confluence and relative cell numbers quantified by SRB staining at time points optimized for each system (48 h: 3C and CASM3C systems; 72 h: BT and HDF3CGF systems; 96 h: SAg system). SRB was performed by staining cells with 0.1% SRB after fixation with 10% TCA and reading wells at 560 nm.Viability and proliferation of PBMC (T cells) was quantified by Alamar Blue reduction for the SAg and BT systems. For PBMC viability (referred to as PBMC Cytotoxicity within the assay endpoint names), cells were plated (75,000/well in a 96-well plate) and then chemical samples added for 1 h before addition of activators, SEB and TSST-1 (20 ng/mL final concentration each). Cells were incubated for 90 h. Then, Alamar Blue (20 uL/well) (Invitrogen, Cat DAL1100) was added for 6 h, and the plates were read with a fluorescence microplate reader at 546/580 nm (excitation/emission). For PBMC proliferation, cells were plated and activated as above but incubated for only 16 h prior to addition of Alamar Blue. Plates were read after 6 h.
For the compound `Cc1ccc([N+](=O)[O-])cc1N`, the result was inactive. Same read-out and setting: the result for `Cc1c(O)cccc1O` reads “inactive”. Consider `CCCCCC1=CCCC1=O`, for which the outcome was inactive. Still for that read-out and setting: with `COc1ccc(C(=O)c2ccccc2)c(O)c1` the entry was “inactive”. On the same count and under the same terms, with `CC1=CC=C(C(C)C)CC1` the entry was “inactive”; with `c1ccc2sc(SSN3CCOCC3)nc2c1`, “inactive”. The term AC50 denotes the concentration giving half of the maximal activity seen. As to `COc1ccc(C(=O)/C(Br)=C\C(=O)O)cc1`, the AC50 is 35.2 µM (active) and 34.5 µM (active). Regarding `CC1(C)CC(O)CC(C)(C)N1[O]`, the outcome was inactive. In the case of `C=CCCCCCCCCC=O`, the outcome was inactive. As to `CC/C=C\CCOC(=O)c1ccccc1O`, the outcome was inactive. Regarding `Fc1ccc(Br)cc1`, the outcome was inactive. For `CC(C)CCCCCOC(=O)CS`, the outcome was inactive.

As to `CC(C)C(=O)OCCc1ccccc1`, the result was inactive. On the same count and under the same terms, with `COC(OC)(C(=O)c1ccccc1)c1ccccc1` the entry was “inactive”; with `CCCCCCCCCCCC(=O)N(C)CC(=O)O`, “inactive”. Turning to `CCc1cccc(C)c1N(C(=O)CS(=O)(=O)O)C(C)COC` (stereo not given), the result was inactive. Still for that read-out and setting: with `Oc1ccccc1Cc1ccccc1O` the entry was “inactive”.

For `C=CC(=O)OCC(C)OCC(C)OCC(C)OC(=O)C=C` (stereo not given), the AC50 is 20 µM (active). As to `O=C1CCCCCCCCCCC1`, the outcome was inactive. The same measure, in the same setting: with `CC(C)c1cccc(C(C)C)c1N` the entry was “inactive”; with `CC=C(C)C(C)=O`, “inactive”. With `CCCCCCCO`, the result was inactive.

`CCCCCCCCC(CO)CCCCCC` (stereo not given): the result was inactive. `CCOC(=O)/C=C\C(=O)OCC`: the outcome was inactive. Regarding `CC/C=C\C/C=C\C/C=C\CCCCCCCC(=O)OC`, the AC50 is 37.2 µM (active). For the compound `CCC1(C)C(=O)N(Cl)C(=O)N1Cl` (stereo not given), the result was inactive. With `CC(C)[N+](C)(CCOC(=O)C1c2ccccc2Oc2ccccc21)C(C)C`, the outcome was inactive. For the compound `Clc1cc(Cl)c(Cl)c(Cl)c1Cl`, the outcome was inactive. For the compound `Nc1nc(N)nc(-c2ccccc2)n1`, the result was inactive. Turning to `C1CNCCN1`, the outcome was inactive. As to `O=C1CCCCCCCCCCCN1`, the result was inactive. Still for that read-out and setting: the result for `CCCCCCOC(=O)CCCCC(=O)OCCCCCC` reads “inactive”; that for `CC(CCC(=O)O)(c1ccc(O)cc1)c1ccc(O)cc1`, “inactive”.

As to `CCOC(=O)C1=NOC(c2ccccc2)(c2ccccc2)C1`, the result was inactive. On the same count and under the same terms, with `C=CC(=O)NC(C)(C)C` the entry was “inactive”.

For `CC=C(C)C=CC=C(C)C`, the result was inactive. Still for that read-out and setting: with `Nc1ccc(C(=O)O)cc1` the entry was “inactive”; with `C[N+](C)(C)CCCNS(=O)(=O)C(F)(F)C(F)(F)C(F)(F)C(F)(F)C(F)(F)C(F)(F)C(F)(F)C(F)(F)F`, “inactive”; with `Nc1cccc(N)n1`, “inactive”. Take `C=C(C)C(=O)OCCCCCCCCCCCC`: the result was inactive.
